Measured values reported in PubChem BioAssay.
Active and inactive are the calls of the source.

Experiments:
[1] = target: Albumin (Bos taurus) (UniProt P02769); test: compounds binding labelled BSA control protein – biochemical, small-molecule microarray, Alexa647 label, 635/667 nm fluorescence, artefact control for SMM control protein annotation, profiling panel (AID 1118); settings: BSA-A647 binding, fluorescence 635 nm, higher = more signal;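 further: score merges 667 nm emission intensity and signal-to-noise per printed compound spot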
Albumin (Bos taurus), sequence (P02769 whole entry, looked up): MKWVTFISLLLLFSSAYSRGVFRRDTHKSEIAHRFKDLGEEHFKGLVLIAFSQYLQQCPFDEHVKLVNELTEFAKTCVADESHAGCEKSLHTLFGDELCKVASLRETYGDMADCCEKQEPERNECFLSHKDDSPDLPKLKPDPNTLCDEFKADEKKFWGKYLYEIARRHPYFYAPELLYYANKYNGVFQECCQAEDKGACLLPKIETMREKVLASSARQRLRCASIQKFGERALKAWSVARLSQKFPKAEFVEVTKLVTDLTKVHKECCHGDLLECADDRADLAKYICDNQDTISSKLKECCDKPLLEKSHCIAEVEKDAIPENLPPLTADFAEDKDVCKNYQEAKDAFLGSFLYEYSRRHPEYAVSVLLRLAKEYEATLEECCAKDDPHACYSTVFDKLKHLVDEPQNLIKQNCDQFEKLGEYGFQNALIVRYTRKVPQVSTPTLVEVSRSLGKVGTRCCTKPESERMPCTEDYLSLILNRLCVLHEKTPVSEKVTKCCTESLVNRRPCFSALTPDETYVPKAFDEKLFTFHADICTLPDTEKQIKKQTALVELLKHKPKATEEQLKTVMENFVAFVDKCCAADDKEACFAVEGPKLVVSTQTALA

[2] = probe aXIP binding to arrayed compounds – biochemical, NeuroSMM set, 635/667 nm fluorescence, primary screen (AID 1119); settings: small-molecule microarray, higher = more signal, called active from +8 up or from −8 down;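 further: probe is the protein aXip251-270 applied at 1 µg/mL to compound-printed slides; binding of probe to printed compounds measured as 667 nm fluorescence plus signal to noise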
[3] = probe aNOTCH3 binding on compound microarray – biochemical, small-molecule microarray, 635/667 nm fluorescence, primary screen (AID 1120); settings: higher = more signal;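 further: probe is a biotin-tagged antibody raised against NOTCH3 rather than NOTCH3 protein; score merges spot fluorescence near 667 nm with spot signal to noise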
[4] = probe aNOTCH2 binding on compound microarray – biochemical, small-molecule microarray, 635/667 nm fluorescence, primary screen (AID 1121); settings: higher = more signal;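 further: score merges feature fluorescence read at 667 nm with its signal to noise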
[5] = target: Carbonic anhydrase 2 (Homo sapiens) (UniProt P00918); test: compounds binding carbonic anhydrase 2 – biochemical, small-molecule microarray, Alexa647-labelled CAII, profiling panel (AID 1122); settings: CAII-A647 binding fluorescence, higher = more signal
[6] = COS7 lysate on small-molecule microarray, probe aHis, 635 nm (AID 1123); settings: COS7 cell lysate, fluorescence, higher = more signal;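 further: z-score combines 667nm fluorescence intensity with signal-to-noise per printed compound spot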
[7] = probe aLAP1 signal on lysate-treated microarray – cell lysate, small-molecule microarray, COS7 lysate, primary screen (AID 1124); settings: probe aLAP1, fluorescence, higher = more signal;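 further: lysate comes from COS7 cells expressing LAP1 and is applied at 0.3 µg/mL; score merges spot fluorescence near 667 nm with signal-to-noise over triplicate slides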
[8] = system: Sam68 (KHDRBS1); test: compounds binding KHDRBS1 protein – biochemical, small-molecule microarray, 635 nm fluorescence, primary screen (AID 1125); settings: higher = more signal;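 further: score merges 667 nm channel intensity with signal to noise over triplicate slides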
[9] = system: Chordin-like protein 2 (CHRDL2); test: compounds binding chordin-like 2 – biochemical, small-molecule microarray, 635 nm fluorescence, primary screen (AID 1126); settings: fluorescence 635 nm, higher = more signal;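 further: printed compound slides probed with Chrdl2 protein at 4 µg/mL for 1 h at 4 C; score merges 667 nm emission intensity with signal to noise over three replicate slides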
[10] = target: Concanavalin-A (Canavalia ensiformis) (UniProt P02866); test: compounds binding concanavalin A lectin – biochemical, small-molecule microarray, Alexa647 label, 635 nm, artefact control for SMM control protein annotation, primary screen (AID 1127); settings: ConA-A647 binding fluorescence, higher = more signal;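 further: z combines 667 nm emission intensity with signal-to-noise across three replicate slides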
Concanavalin-A (Canavalia ensiformis), sequence (P02866 whole entry, looked up): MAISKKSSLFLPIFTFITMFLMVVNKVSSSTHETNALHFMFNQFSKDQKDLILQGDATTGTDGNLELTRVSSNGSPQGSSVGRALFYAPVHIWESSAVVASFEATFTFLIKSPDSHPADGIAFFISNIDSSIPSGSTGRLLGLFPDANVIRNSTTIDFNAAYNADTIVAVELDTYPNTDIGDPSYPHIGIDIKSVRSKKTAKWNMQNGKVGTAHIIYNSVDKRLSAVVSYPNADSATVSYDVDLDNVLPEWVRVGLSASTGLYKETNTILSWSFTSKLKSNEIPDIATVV

[11] = compounds binding Alexa647 anti-His antibody – biochemical, small-molecule microarray, 635 nm fluorescence, artefact control for SMM control protein annotation, primary screen (AID 1128); settings: higher = more signal;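 further: score merges feature fluorescence with signal-to-noise for each printed compound spot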
[12] = system: Human papillomavirus type 1a E7 protein (residues 1-88); test: HPV1a E7 small-molecule binders, primary screen, biochemical, small-molecule microarray, residues 1-88, 635 nm (AID 1129); settings: small-molecule microarray binding, fluorescence 635 nm; higher = more signal
[13] = target: Focal adhesion kinase 1 (Homo sapiens) (UniProt Q05397); test: PTK2 protein binding on printed compound slides – biochemical, small-molecule microarray, 635/667 nm fluorescence, BSA, DTT, primary screen (AID 1130); settings: 635 nm fluorescence, higher = more signal;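 further: composite of spot emission at 667 nm and signal to noise over triplicate slides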
Focal adhesion kinase 1 (Homo sapiens), sequence (Q05397 whole entry, looked up): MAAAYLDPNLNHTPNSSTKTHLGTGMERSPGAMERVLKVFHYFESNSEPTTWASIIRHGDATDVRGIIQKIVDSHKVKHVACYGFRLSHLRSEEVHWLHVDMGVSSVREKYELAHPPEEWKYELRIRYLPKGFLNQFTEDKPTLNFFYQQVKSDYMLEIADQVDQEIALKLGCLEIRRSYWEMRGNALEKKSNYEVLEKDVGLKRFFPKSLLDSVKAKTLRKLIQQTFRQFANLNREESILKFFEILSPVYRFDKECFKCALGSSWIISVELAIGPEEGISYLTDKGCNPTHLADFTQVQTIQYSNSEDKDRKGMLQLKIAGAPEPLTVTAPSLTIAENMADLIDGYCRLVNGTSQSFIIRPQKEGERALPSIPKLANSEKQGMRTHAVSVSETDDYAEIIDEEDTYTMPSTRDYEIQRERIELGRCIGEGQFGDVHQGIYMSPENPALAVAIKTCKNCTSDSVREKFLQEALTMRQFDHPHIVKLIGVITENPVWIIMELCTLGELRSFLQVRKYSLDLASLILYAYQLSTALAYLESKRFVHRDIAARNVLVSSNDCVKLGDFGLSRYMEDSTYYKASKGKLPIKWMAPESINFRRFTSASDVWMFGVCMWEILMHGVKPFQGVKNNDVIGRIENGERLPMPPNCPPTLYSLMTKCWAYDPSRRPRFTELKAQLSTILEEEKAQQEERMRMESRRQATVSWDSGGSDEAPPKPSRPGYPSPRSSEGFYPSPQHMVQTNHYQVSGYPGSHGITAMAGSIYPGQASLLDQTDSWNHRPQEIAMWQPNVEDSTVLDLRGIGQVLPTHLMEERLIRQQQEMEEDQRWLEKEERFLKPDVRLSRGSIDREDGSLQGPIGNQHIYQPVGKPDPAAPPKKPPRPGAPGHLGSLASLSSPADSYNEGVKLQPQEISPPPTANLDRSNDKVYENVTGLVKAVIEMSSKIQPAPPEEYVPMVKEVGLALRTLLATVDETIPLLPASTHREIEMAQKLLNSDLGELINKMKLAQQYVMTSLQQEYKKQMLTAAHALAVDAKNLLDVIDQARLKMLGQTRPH

[14] = system: Fibrinogen (Alexa647-labelled); test: Alexa647-fibrinogen binding to printed small molecules – biochemical, small-molecule microarray, 635/667 nm fluorescence, artefact control for SMM control-protein annotation, profiling panel (AID 1131); settings: fibrinogen-A647 binding fluorescence, higher = more signal;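 further: z-score merges 667 nm fluorescence with per-spot signal-to-noise over triplicate slides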
[15] = target: Follistatin (Homo sapiens) (UniProt P19883); test: FST protein binding to printed compounds – biochemical, small-molecule microarray, 635/667 nm fluorescence, primary screen (AID 1132); settings: 635 nm fluorescence, higher = more signal
Follistatin (Homo sapiens), sequence (P19883 whole entry, looked up): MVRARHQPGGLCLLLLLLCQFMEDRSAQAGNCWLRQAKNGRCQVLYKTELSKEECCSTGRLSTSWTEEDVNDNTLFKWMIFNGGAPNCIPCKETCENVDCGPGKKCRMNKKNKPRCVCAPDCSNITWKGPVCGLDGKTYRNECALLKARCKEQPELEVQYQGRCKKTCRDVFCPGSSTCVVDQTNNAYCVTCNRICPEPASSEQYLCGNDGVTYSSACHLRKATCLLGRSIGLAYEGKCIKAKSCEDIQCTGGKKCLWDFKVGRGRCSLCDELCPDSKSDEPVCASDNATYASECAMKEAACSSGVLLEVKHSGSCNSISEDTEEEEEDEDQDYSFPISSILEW

[16] = target: Fibroblast growth factor 2 (Homo sapiens) (UniProt P09038); test: basic fibroblast growth factor binding to printed compounds – biochemical, small-molecule microarray, 635/667 nm fluorescence, primary screen (AID 1133); settings: FGF2, fluorescence 635/667, higher = more signal
Fibroblast growth factor 2 (Homo sapiens), sequence (P09038 whole entry, looked up): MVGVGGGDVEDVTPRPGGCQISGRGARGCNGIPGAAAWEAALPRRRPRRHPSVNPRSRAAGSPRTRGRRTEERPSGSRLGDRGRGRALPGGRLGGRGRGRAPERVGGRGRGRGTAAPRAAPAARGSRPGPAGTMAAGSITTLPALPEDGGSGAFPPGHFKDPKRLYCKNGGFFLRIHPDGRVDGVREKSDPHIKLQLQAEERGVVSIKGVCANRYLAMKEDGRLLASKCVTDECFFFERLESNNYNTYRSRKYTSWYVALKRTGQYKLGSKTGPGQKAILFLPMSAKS

[17] = JC-1 mitochondrial potential readout, lung cancer cells – cell-based, A549, JC-1 fluorescence, basal, 24 h, 100 nL, profiling panel (AID 1138); settings: higher = more signal;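 further: A549 lung adenocarcinoma cells under basal conditions with no added stimulus; test concentration not given here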
[18] = system: Lefty1; test: Lefty1 protein binding to printed compounds – biochemical, small-molecule microarray, 635/667 nm fluorescence, primary screen (AID 1139); settings: fluorescence 635/667, higher = more signal
[19] = system: wheat germ agglutinin (Triticum aestivum), Alexa647-labelled; test: Alexa647-WGA lectin binding to printed small molecules – biochemical, small-molecule microarray, 635/667 nm fluorescence, artefact control for SMM control-protein annotation, profiling panel (AID 1140); settings: WGA-A647 binding, 635 nm fluorescence, higher = more signal;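 further: score merges 667 nm feature emission with signal to noise over triplicate slides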
[20] = target: Luciferin 4-monooxygenase (Photinus pyralis) (UniProt P08659); test: inhibition of purified Photinus pyralis luciferase – biochemical, luminescence, purified enzyme, 2006 set, primary screen (AID 1141); settings: purified firefly luciferase, SteadyGlo luminescence, 30 min; higher = more signal, called active from +8 up or from −8 down;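 further: cell-free assay with purified firefly luciferase at 100 ng per well in PBS; test concentration not given here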
Luciferin 4-monooxygenase (Photinus pyralis), sequence (P08659 whole entry, looked up): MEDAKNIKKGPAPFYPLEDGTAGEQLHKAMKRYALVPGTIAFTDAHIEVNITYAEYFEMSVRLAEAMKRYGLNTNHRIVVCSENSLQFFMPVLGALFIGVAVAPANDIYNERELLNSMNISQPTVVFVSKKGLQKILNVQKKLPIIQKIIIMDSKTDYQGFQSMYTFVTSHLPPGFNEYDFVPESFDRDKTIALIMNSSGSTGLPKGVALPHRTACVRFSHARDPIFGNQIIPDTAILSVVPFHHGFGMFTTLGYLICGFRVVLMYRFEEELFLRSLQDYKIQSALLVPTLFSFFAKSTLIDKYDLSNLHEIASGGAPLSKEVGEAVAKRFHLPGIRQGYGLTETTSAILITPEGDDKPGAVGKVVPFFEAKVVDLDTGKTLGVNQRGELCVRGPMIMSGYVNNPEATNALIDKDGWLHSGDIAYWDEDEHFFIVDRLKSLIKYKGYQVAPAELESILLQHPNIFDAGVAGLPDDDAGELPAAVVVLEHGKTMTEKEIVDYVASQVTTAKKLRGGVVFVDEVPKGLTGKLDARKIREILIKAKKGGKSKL

SMILES | composite z-score [1] | composite Z-score [2] | composite z-score [3] | composite z-score [4] | composite z-score [5] | composite z-score [6] | composite z-score [7] | composite z-score [8] | composite z-score [9] | composite z-score [10] | composite z-score [11] | composite z-score [12] | composite z-score [13] | composite z-score [14] | composite z-score [15] | composite z-score [16] | z-score [17] | composite z-score [18] | composite z-score [19] | z-score [20]
CCOC(=O)C[C@H]1[C@H](OC(=O)c2ccccc2-c2ccccc2)[C@@H](NC(=O)C2CCCCC2)c2cc(OCCCO)ccc2N1C(=O)c1ccccc1 | 0.576 | 0.909 (inactive) | -0.0647 | -0.0784 | 0.393 | 0.68 | -0.175 | 0.692 | 0.173 | 0.404 | 0.198 | 0.352 | -0.268 | 0.334 | 0.392 | 1.39 | 1.33 | 0.845 | -0.109 | -0.539 (inactive)
CO[C@H]1O[C@H](CO)[C@@H](OC(=O)Nc2ccccc2)[C@H](OC(=O)Nc2ccc3c(c2)OCO3)[C@@H]1OC(=O)Nc1ccc2c(c1)OCO2 | 0.536 | 0.741 (inactive) | 0.0459 | -0.101 | 0.655 | 2.17 | 0.759 | 1.3 | -0.17 | 1.12 | 2.53 | 1.2 | 1.02 | 0.771 | 0.87 | 0.0385 | 1.18 | 0.563 | 1.21 | -5.6 (inactive)
O=C1C[C@@](C(=O)NC2CC2)(c2ccc([N+](=O)[O-])cc2)[C@@H](c2ccc(CO)cc2I)N1CC12CC3CC(CC(C3)C1)C2 | -0.344 | 0.381 (inactive) | 0.0538 | -0.19 | 0.473 | 1.64 | 2.12 | 1.12 | 0.224 | 1.1 | -0.317 | 1.18 | 0.32 | 0.751 | 1.07 | 0.718 | -0.558 | 1.15 | 0.793 | -0.318 (inactive)
CC(C)NC(=O)[C@@]1(Cc2ccccc2I)c2ccccc2C(=O)N(C2CCCCC2)[C@H]1c1ccc(CO)cc1 | 0.965 | 0.256 (inactive) | 0.233 | 0.076 | 0.312 | 2.55 | 0.429 | 1.31 | 0.127 | 1.1 | 2.52 | 1.24 | 0.628 | 0.991 | 1.17 | 0.148 | -0.105 | 0.227 | 0.916 | 0.95 (inactive)
COC(=O)[C@@]1(Cc2ccccc2CN=[N+]=[N-])N=C(c2ccc(OCCCO)cc2)O[C@H]1c1ccccc1N=[N+]=[N-] | -0.0759 | -0.22 (inactive) | -0.0164 | 0.215 | 0.569 | 1.33 | -0.507 | 0.454 | -0.388 | 0.544 | -0.0307 | 0.339 | 1.96 | 0.694 | 0.832 | 0.0085 | -0.403 | 0.79 | 0.727 | -10.1 (active)
O=C1O[C@@H](c2ccccc2)[C@@H](c2ccccc2)N2[C@@H](c3ccc(O)cc3)[C@]3(C(=O)Nc4ccccc43)[C@@H](C(=O)N3CCN(c4ncccn4)CC3)[C@H]12 | 0.689 | 5.4 (inactive) | -0.122 | -0.154 | 0.686 | 0.456 | 0.613 | 0.528 | -0.571 | 0.474 | 0.265 | 1.19 | 0.225 | 0.179 | 0.169 | -0.0433 | 0.948 | -0.173 | -0.387 | -1.51 (inactive)
CO[C@H]1COC(=O)[C@H](C)COC(=O)[C@H](Cc2ccccc2)NC(=O)CC=C[C@H]1C | -1.16 | 0.72 (inactive) | 0.62 | 0.087 | -0.612 | -0.826 | 0.266 | -1.02 | 1.53 | -0.994 | -0.384 | -1.55 | 0.195 | -1.04 | 1.42 | 0.807 | 1.71 | 1.16 | -1.5 | -1.14 (inactive)
CCCNC(=O)[C@@]1(Sc2ccc(C)cc2)CC(=O)N(Cc2ccccc2Cl)[C@@H]1c1ccc(CO)cc1 | 0.694 | 0.165 (inactive) | 0.308 | -0.0906 | 0.572 | 1.67 | 1.2 | 1.31 | 0.725 | 1.12 | 1.12 | 1.15 | 0.29 | 0.789 | 1.42 | 1.6 | 1.02 | 1.19 | 1.18 | -0.0629 (inactive)
CCCNC(=O)[C@@H]1c2ccccc2C(=O)N(C2CCCCC2)[C@H]1c1ccc(CO)cc1 | 0.334 | 0.474 (inactive) | 0.103 | -0.106 | 0.293 | 2.72 | 0.711 | 1.29 | 0.179 | 1.03 | 2.26 | 1.22 | 0.798 | 0.958 | 0.927 | 0.915 | 0.888 | 0.443 | 0.795 | 0.311 (inactive)
COc1ccc(-c2cc3c(c(-c4ccccc4)n2)[Si](C(C)C)(C(C)C)O[C@H]3c2ccccc2)cn1 | 0.843 | 0.0861 (inactive) | 0.201 | -0.0349 | -0.0177 | 0.263 | -0.0375 | 0.723 | 0.288 | 0.165 | -0.614 | 0.438 | -0.142 | 0.0413 | 0.758 | 0.343 | 0.136 | 0.506 | -0.0707 | 0.167 (inactive)
